Assay outcomes as filed in PubChem BioAssay.
Only some compounds are listed: those with a hit (about 19% of all), similar ones and a draw of the others.
HT1080NT lethal: kills 2HG-producing HT-1080-NT fibrosarcoma cells; HT-1080-NT fibrosarcoma viability, CellTiter-Glo ATP luminescence, 48 h; Potency, µM (doses to about 46.1 µM), inactives show top-dose activity, negative = less viability, most hits filed as cytotoxic; 360,000 compounds, 1.6% hits;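 further: NT is the 2HG producing partner of a matched IDH1 knockdown line; potency means the concentration at half of the fitted maximal effect; 0% = DMSO-treated cells and -100% = media-only wells without cells; nearly all actives have a fitted effect of over 55% in size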
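Viability of the 2HG-overproducing fibrosarcoma line after 48 hours of compound exposure at 37 degrees C was determined by luminescence with CellTiter-Glo, and concentration-effect curves were then fitted and categorized.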
TDP1 cell noCPT: qHTS for Inhibitors of human tyrosyl-DNA phosphodiesterase 1 (TDP1): qHTS in cells in absence of CPT. Potency, µM (top dose mostly 46.2 µM), for inactives: at the highest dose activity change, negative = growth inhibition, actives largely listed as inhibitors. 420,000 compounds, 15% hits. DT40 Tdp1-/- hTDP1 cells, no CPT, ATP luminescence, 48 h; further: potency means the concentration at half of the fitted maximal effect; nearly all actives have a fitted effect of over 55% in size
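Growth kinetics read by CellTiter-Glo luminescence after ≥48 hr at 37 °C. Cells: DT40 Tdp1-/- stably carrying human TDP1, 400 per well, compound exposure in the absence of CPT (DMSO vehicle).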
TDP1 cell CPT: DT40-hTDP1 cell growth loss with CPT. chicken DT40 Tdp1-/-;hTDP1 cells + 20 nM CPT, ATP luminescence, 48 h. Potency, µM (doses to about 46.2 µM), inactives show top-dose activity change, negative = growth inhibition, hits mostly inhibitors. 420,000 compounds, 12% hits; further: potency means the concentration at half of the fitted maximal effect; nearly all actives have a fitted effect of over 55% in size
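Chicken DT40 Tdp1-/- cells complemented with human TDP1, 400 cells/well, exposed to compounds plus 20 nM camptothecin for at least 48 h at 37 C; viability read as ATP content by CellTiter-Glo luminescence.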
HT1080 IDH1KD tx: kills HT-1080 cells with IDH1 knockdown; HT-1080 IDH1 knockdown viability, ATP luminescence, 48 h; 360,000 compounds, 2% hits; Potency, µM (titrated, usually from 46.1 µM), without a hit: at the top dose activity, negative = toxicity, most hits filed as cytotoxic;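 further: potency means the concentration at half of the fitted maximal effect; 0% = DMSO wells and -100% = cell-free medium wells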
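Luminescent ATP read-out (CellTiter-Glo, 10 min at room temperature) after 48 h compound exposure at 37 °C gave viability of IDH1-knockdown HT-1080 cells. Activity was normalised to DMSO and cell-free wells, then fitted as concentration-response curves.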
IL1B secr inh: inflammasome signaling inhibition, IL-1 beta readout; THP-1 LPS/ATP IL-1B secretion, AlphaLISA, 16 h; hits give low values; activity change, % at 57.5 µM; 360,000 compounds, 4.7% hits; in the data active means activity change below about -50%; inconclusive means mostly about -30% to -49%
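THP-1 cells pretreated 1 hr with compounds (up to 57.5 uM final), then stimulated with LPS (250 ng/mL final) plus ATP (1.25 mM final); secreted IL-1B measured by AlphaLISA after 16 hr, decreased signal indicating inhibition.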
An asterisk follows results filed as active; [ ] = another dose, or the depositor's remark. Unless noted, the call rests on the fitted dose curve; in most records, active means well fitted curve in the direction sought with a large enough effect; inconclusive means small, poorly fitted or top-dose-only effect, or another doubt; inactive means no such curve, though single readings can be large; an effect the other way counts as inactive or inconclusive. Unless noted, on the % scale 0 is the no-effect control and ±100 the full control effect.

How did CCCCOc1ccc(S(=O)(=O)NC(=O)C2(C)CCN2C(=O)c2c(C)noc2C)cc1 (stereo unspecified) do in these assays?
HT1080NT lethal: 21%; TDP1 cell noCPT: -12%; TDP1 cell CPT: -20%; HT1080 IDH1KD tx: 9%; IL1B secr inh: 14

Results for CCOc1ccc(NCc2cccn2-c2nnc(N3CCC(C(=O)NCCCN4C(C)CCCC4C)CC3)s2)cc1 (stereo unspecified) ?
HT1080NT lethal: inconclusive; TDP1 cell noCPT: inconclusive; TDP1 cell CPT: inconclusive; HT1080 IDH1KD tx: inconclusive; IL1B secr inh: -7

What do the screens show for `O=[N+]([O-])c1ccc(N/N=C/c2cccnc2)cc1`?
HT1080NT lethal: -26%; TDP1 cell noCPT: 6.5µM*; TDP1 cell CPT: 5.8µM*; HT1080 IDH1KD tx: 7.3µM*; IL1B secr inh: -17

How did COc1cc(/C=C2\SC(=O)N(CC(=O)Nc3ccccc3F)C2=O)cc(Cl)c1O do in these assays?
HT1080NT lethal: inconclusive; TDP1 cell noCPT: 13µM*; TDP1 cell CPT: 18µM*; HT1080 IDH1KD tx: inconclusive; IL1B secr inh: 31

How did COC(=O)c1ccc(NC(=O)CCN2CCN(Cc3ccccc3)CC2)cc1 do in these assays?
HT1080NT lethal: -4%; TDP1 cell noCPT: -13%; TDP1 cell CPT: -1%; HT1080 IDH1KD tx: -1%; IL1B secr inh: 3

How did COC(=O)c1cccc(NC(=O)c2cccs2)c1C do in these assays?
HT1080NT lethal: 8%; TDP1 cell noCPT: -24%; TDP1 cell CPT: -7%; HT1080 IDH1KD tx: -1%; IL1B secr inh: 7

What do the screens show for `CC(=O)Nc1ccc(OC/C=C(\C)Cl)cc1`?
HT1080NT lethal: 1%; TDP1 cell noCPT: -6%; TDP1 cell CPT: -16%; HT1080 IDH1KD tx: -1%; IL1B secr inh: -5

Results for O=C(O)c1ccc(NCCC2=CCCCC2)c([N+](=O)[O-])c1 ?
HT1080NT lethal: 1%; TDP1 cell noCPT: 0%; TDP1 cell CPT: 4%; HT1080 IDH1KD tx: 1%; IL1B secr inh: 15

How did CCCCN(CCCC)c1nc2ccccc2nc1C(C#N)C(=O)NCCCOC (stereo unspecified) do in these assays?
HT1080NT lethal: 3%; TDP1 cell noCPT: inconclusive; TDP1 cell CPT: inconclusive; HT1080 IDH1KD tx: -2%; IL1B secr inh: -1

What do the screens show for `Cc1ccc2c(c1)c1c(n2CC(O)CN2CCCCCC2)CCCC1` (stereo unspecified)?
HT1080NT lethal: inconclusive; TDP1 cell noCPT: 15µM*; TDP1 cell CPT: inconclusive; HT1080 IDH1KD tx: inconclusive; IL1B secr inh: -74*

How did CC(C)CCNC(=O)c1ccc2c(SCC(=O)O)c3c(nc2c1)CCCC3 do in these assays?
HT1080NT lethal: -4%; TDP1 cell noCPT: -3%; TDP1 cell CPT: -9%; HT1080 IDH1KD tx: -8%; IL1B secr inh: -2

How did O=C(NC(=S)Nc1cccc(Cl)c1Cl)C1CC1 do in these assays?
HT1080NT lethal: -11%; TDP1 cell noCPT: inconclusive; TDP1 cell CPT: 13µM*; HT1080 IDH1KD tx: -9%; IL1B secr inh: 77

Results for CCc1sc(Nc2cccc(C)c2)nc1-c1cc2cccc(OC)c2oc1=O ?
TDP1 cell noCPT: 21µM*; TDP1 cell CPT: inconclusive

What do the screens show for `Cc1ccc2nc(SC(C)C(=O)NCc3ccc4c(c3)OCO4)[nH]c2c1` (stereo unspecified)?
HT1080NT lethal: -3%; TDP1 cell noCPT: -20%; TDP1 cell CPT: -11%; HT1080 IDH1KD tx: -16%; IL1B secr inh: 6

Results for CC(Sc1nc(C2CC2)n(-c2ccccc2)n1)C(=O)c1c(N)n(C)c(=O)n(C)c1=O (stereo unspecified) ?
HT1080NT lethal: -8%; TDP1 cell noCPT: -9%; TDP1 cell CPT: 3%; HT1080 IDH1KD tx: -8%; IL1B secr inh: -3

Results for COc1ccc(-n2nnnc2SCC(=O)c2ccc3c(c2)OCCO3)c(OC)c1 ?
HT1080NT lethal: 7%; TDP1 cell noCPT: 13µM*; TDP1 cell CPT: inconclusive; HT1080 IDH1KD tx: 23%; IL1B secr inh: -2

How did Cc1ccc(-n2ncc(C(=O)NCc3ccco3)c2C2CCN(C(=O)OC(C)(C)C)CC2)cc1C do in these assays?
TDP1 cell noCPT: inconclusive; TDP1 cell CPT: 16µM*

How did COc1cc(Nc2nc3ccccc3nc2NS(=O)(=O)c2ccc([N+](=O)[O-])cc2)cc(OC)c1OC do in these assays?
HT1080NT lethal: -19%; TDP1 cell noCPT: inconclusive; TDP1 cell CPT: 10µM*; HT1080 IDH1KD tx: -6%; IL1B secr inh: -12

What do the screens show for `CC(=O)c1c(C)oc2ccc(NS(=O)(=O)c3ccc(C)cc3)cc12`?
HT1080NT lethal: -10%; TDP1 cell noCPT: 8.2µM*; TDP1 cell CPT: inconclusive; HT1080 IDH1KD tx: -9%; IL1B secr inh: 37

What do the screens show for `COC(c1ccccc1)c1c(-c2ccccc2)nn(C)c1Cl` (stereo unspecified)?
HT1080NT lethal: -3%; TDP1 cell noCPT: inconclusive; TDP1 cell CPT: 1.5µM*; HT1080 IDH1KD tx: -10%; IL1B secr inh: 25

How did COc1ccc(NC(=S)NC(NC(=O)/C=C/c2ccccc2)C(Cl)(Cl)Cl)cc1 (stereo unspecified) do in these assays?
HT1080NT lethal: inconclusive; TDP1 cell noCPT: 18µM*; TDP1 cell CPT: inconclusive; HT1080 IDH1KD tx: inconclusive; IL1B secr inh: -4

Results for CC1(C)OC(=O)N(c2ccccc2)C12C=Cc1c(ccc3ccccc13)O2 (stereo unspecified) ?
HT1080NT lethal: -8%; TDP1 cell noCPT: inconclusive; TDP1 cell CPT: inconclusive; HT1080 IDH1KD tx: inconclusive; IL1B secr inh: -4

What do the screens show for `Cc1ccc2nc(N(Cc3cccnc3)C(=O)c3cccs3)sc2c1`?
TDP1 cell noCPT: -1%; TDP1 cell CPT: 7%

Results for COc1cccc(CN(C(=O)c2oc3ccc(Br)cc3c2C)C2CCS(=O)(=O)C2)c1 (stereo unspecified) ?
TDP1 cell noCPT: 16µM*; TDP1 cell CPT: 15µM*

What do the screens show for `Cc1ncc2c(c1CNC(=O)c1ccc3c(c1)OCO3)CCN(C(=O)/C=C/c1ccc(Cl)cc1)C2`?
TDP1 cell noCPT: -27%; TDP1 cell CPT: -9%[9.04 µM]

What do the screens show for `Cc1ccc(CC(=O)N2CCN(c3cccc(C(F)(F)F)c3)CC2)cc1`?
HT1080NT lethal: 5%; TDP1 cell noCPT: 18µM*; TDP1 cell CPT: 23µM*; HT1080 IDH1KD tx: -8%; IL1B secr inh: -5
